This passage reports z-score results from PubChem BioAssay AID488969 (Vanderbilt High Throughput Screening Facility, 2010).

Over roughly 110,000 compounds, “z-score” has its median near -0.1; the highest 2% begin near 2. The sample holds the highest values, similar compounds and a random draw of the others, so the mix is not that of the screen. Activity calls are given as the source filed them.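 Rule for the calls: active = z-score in the third read window above 3 or below -3; inactive = the rest.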

The experiment deals with Metabotropic glutamate receptor 8 (Rattus norvegicus) (UniProt P70579). The experiment is described as follows: rat mGluR8 modulators via GIRK flux, primary screen, cell-based, thallium flux, HTS (AID 488969). The note with it: HEK293 rat mGluR8, GIRK (G protein-gated inwardly rectifying potassium channel) thallium flux, FluoZin2; at 10 µM; stronger effect = higher value; submaximal glutamate (EC20) added with thallium.
Sequence of Metabotropic glutamate receptor 8 (Rattus norvegicus) (P70579 whole entry, looked up): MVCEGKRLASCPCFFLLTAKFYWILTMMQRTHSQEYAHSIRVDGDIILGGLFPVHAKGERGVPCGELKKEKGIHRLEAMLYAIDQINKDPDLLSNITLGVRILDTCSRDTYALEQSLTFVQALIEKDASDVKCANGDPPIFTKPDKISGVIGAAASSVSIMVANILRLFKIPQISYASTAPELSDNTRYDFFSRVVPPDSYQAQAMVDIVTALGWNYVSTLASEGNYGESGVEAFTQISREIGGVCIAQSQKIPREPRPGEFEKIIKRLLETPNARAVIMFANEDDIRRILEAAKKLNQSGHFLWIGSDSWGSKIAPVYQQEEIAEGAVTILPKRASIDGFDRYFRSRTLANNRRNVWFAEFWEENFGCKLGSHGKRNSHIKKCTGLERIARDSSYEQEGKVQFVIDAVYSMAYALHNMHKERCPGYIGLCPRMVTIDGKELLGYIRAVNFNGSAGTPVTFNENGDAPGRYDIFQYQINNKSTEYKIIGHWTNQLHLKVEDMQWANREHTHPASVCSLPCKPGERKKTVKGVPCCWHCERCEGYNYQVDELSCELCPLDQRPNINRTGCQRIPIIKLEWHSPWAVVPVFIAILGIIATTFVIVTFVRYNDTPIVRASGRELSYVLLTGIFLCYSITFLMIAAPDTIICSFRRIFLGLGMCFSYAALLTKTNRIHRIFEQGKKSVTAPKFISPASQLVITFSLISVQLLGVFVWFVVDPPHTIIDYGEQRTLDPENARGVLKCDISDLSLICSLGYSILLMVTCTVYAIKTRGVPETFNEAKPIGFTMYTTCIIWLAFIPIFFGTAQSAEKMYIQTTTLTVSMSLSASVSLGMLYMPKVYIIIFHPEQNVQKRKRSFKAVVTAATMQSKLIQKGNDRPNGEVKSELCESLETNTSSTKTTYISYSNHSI
In the case of `CCOC(=O)C1=NN(C(=O)c2ccco2)C2(CC2)C1`, the z-score is -0.239.
Take `COc1cccc(/C=N/n2c(=S)n(C)c3ccccc32)c1OC`: the z-score is 2.32.
To `O=C(Oc1ccc(-c2nnco2)cc1)N(c1ccccc1)c1ccccc1` belongs 0.519; to `CCOC(=O)c1c(CN(CC)CC)oc2cc(Br)c(O)cc12`, -1.27.
As for `COC(=O)c1ccccc1NC(=S)NC(NC(=O)c1ccccc1[N+](=O)[O-])C(Cl)(Cl)Cl` (centres undefined), the figure is 2.67; as for `N#Cc1cn(-c2ccccc2)nc1-c1cc2ccccc2oc1=O`, -0.0371.
As for `Cc1cc(C)n(-c2cc(N3CCN(S(=O)(=O)c4ccc5ccccc5c4)CC3)ccc2[N+](=O)[O-])n1`, the figure is -0.296; as for `COc1ccc(N2CCN(C(=O)CSc3nnc4c(C)cc5cc(C)ccc5n34)CC2)cc1`, 1.03.
As for `CCOc1ccc(-n2c(SCc3nc(-c4ccc(C)cc4)no3)nnc2-c2ccncc2)cc1`, the z-score is -0.127.
To `CC1CC(Nc2cccc(O)c2)=CC(=O)O1` (centres undefined) belongs -0.0768.
In the case of `Cc1cccc(OCC(=O)NC(=S)Nc2ccccc2N2CCOCC2)c1`, the z-score is 3.14 (active).
To `Cn1c(=O)c(-c2ccccc2)nc2ccccc21` belongs -0.27.
As for `O=C(Nc1cccc(C(=O)N2CCOCC2)c1)c1ncn[nH]1`, the figure is -0.145; as for `N#Cc1c(-c2ccccc2)[nH]c(=S)[nH]c1=O`, -0.744.
`CCOc1ccc(C(=O)NC(Cc2ccccc2)C(=O)OC)cc1` (centres undefined): the z-score is -0.262.
As for `O=C(NC(Nc1nc2ccc([N+](=O)[O-])cc2s1)(C(F)(F)F)C(F)(F)F)c1ccccc1Cl`, the figure is 9.65 (active); as for `CCC(C)(C(=O)NC1CCCCC1)N(C(=O)C1CCC(=O)N1)c1ccccc1` (centres undefined), 0.963; as for `O=C(Cn1cc(/C=N/O)c2ccccc21)N1CCOCC1`, -0.312.
With `Cc1ccc(S(=O)(=O)N(CCC(=O)O)Cc2ccc(Cl)cc2)cc1`, the z-score turned out to be -0.125.
As for `CCOc1ccc(C(=O)Nc2nc(C)cc(C)n2)cc1[N+](=O)[O-]`, the figure is -0.36; as for `CC1=C(Sc2ccccn2)C(=O)NC(C)(C)C1`, 0.338; as for `CCn1c(SCC(=O)O)nc2sc3c(c2c1=O)CCC3`, -1.62.
As for `O=C(NC(=S)Nc1ccc(N2CCCCC2)c(Cl)c1)c1ccc2c(c1)OCCO2`, the figure is 0.126; as for `CCOC(=O)N1CCC(N(C(=O)Nc2ccc(Cl)c(Cl)c2)C(C)CC)CC1` (centres undefined), -0.099.
To `O=C(NNC(=S)Nc1ccccc1)c1cccc(Br)c1` belongs 3.98 (active); to `COC(=O)c1sccc1NC(=O)CN(C)NS(=O)(=O)c1ccc(Cl)cc1`, -0.811.
`O=C(CCc1ccccc1)NNC(=S)NC(=O)c1ccccc1` displayed a z-score of 1.13.
As for `CC1CCN(C(=S)NC(=O)c2ccccc2)CC1`, the figure is 4.42 (active).
To `CCOC(=O)c1sc(Nc2nc3c(OC)cccc3s2)cc1C` belongs -0.137; to `COc1ccc(CCNC(=O)CCSc2nc(-c3ccco3)cc(C(F)(F)F)n2)cc1OC`, -2.59; to `COc1cccc(/C=N/NC(=O)c2nc(-c3ccccc3)cc(-c3ccccc3)n2)c1`, -0.286.
`CCOc1cccc(OCCCCN2CCOCC2)c1` had a z-score of -0.982.
To `CS(=O)(=O)N1CCN(c2ccccc2NC(=O)c2ccco2)CC1` belongs -0.175; to `COc1ccccc1CNCc1ccc(OC)c(OC)c1OC`, 2.07.
As for `O=C(Cn1nc(-c2ccc(Cl)cc2)c2ccccc2c1=O)Nc1cccnc1`, the figure is -0.258.
As for `COc1ccc2c(c1)NC1(O)c3ccccc3C(=O)C21O` (centres undefined), the figure is 0.297; as for `CC(c1ccccc1)N1C(=O)c2ccc(C(=O)NCc3ccco3)cc2C1=O` (centres undefined), -0.54; as for `CCCn1nc(CC(=O)OCC)c2ccccc2c1=O`, 0.73.
Take `O=C(CSc1nc(C2CC2)nc2ccccc12)N1CCc2ccccc2C1`: the z-score was -0.769.
Turning to `O=C(NC(=S)Nc1ccc(N2CCCCC2)cc1)c1cccs1`, the z-score was 11 (active).
To `CCc1nc(NCc2ccco2)c2oc3ccccc3c2n1` belongs -0.48.
To `Cc1cc(NC(c2ccc(Cl)cc2)c2ccc3cccnc3c2O)no1` (centres undefined) belongs 1.61; to `Cc1cc(OCC(=O)O)c2ccccc2n1`, -0.146.
Consider `O=C(NC(=S)N(CCCCO)C1CCCCC1)c1sc2ccccc2c1Cl`, for which the z-score was 9.88 (active).
As for `CCCn1nc(C(=O)OCC(=O)c2ccc3c(c2)NC(=O)CO3)c2ccccc2c1=O`, the figure is -1.71; as for `Nc1nc2n(n1)C(c1cccs1)CC(c1ccccc1)N2` (centres undefined), -0.0568.
As for `CCCCNC(=S)N/N=C1\CCCCc2ccccc21`, the figure is 2.17; as for `Cc1csc(NC(=O)C(Cc2ccccc2)n2cccc2)n1` (centres undefined), 5.2 (active).
Regarding `O=c1c2c(nc3cc(-c4ccccc4)[nH]n13)CCC2`, the z-score was -0.413.
To `S=c1[nH]nc(-c2ccco2)n1/N=C/c1ccc(Cl)cc1Cl` belongs 6.87 (active); to `Cc1sc(NC(=O)c2ccco2)c(C(=O)c2ccc(Cl)cc2)c1C`, -0.135.
As for `Cc1c(NC(=O)C(C)c2ccc(CC(C)C)cc2)c(=O)n(-c2ccccc2)n1C` (centres undefined), the figure is -0.175; as for `COc1cccc(-c2csc(N3CCN(C(=S)Nc4cccc(Cl)c4)CC3)n2)c1`, 0.143; as for `COCCCNC(=O)CS(=O)(=O)Cc1nc(-c2cccc(OC)c2)oc1C`, 0.565.
In the case of `COc1cc(C(=S)N2CCCC2)cc(OC)c1O`, the z-score was 0.304.
As for `COC(=O)CNc1nc(OC)nc(N(C)C)n1`, the figure is 0.391; as for `O=C(CNC1CCCCCC1)Nc1ccc(N2CCCC2)cc1`, 2.66.
`COc1ccccc1-c1nc2cc3ccccc3cc2nc1-c1ccccc1OC`: the z-score is -0.377.
`Clc1ccc(CSc2nc3ccncc3[nH]2)cc1` returned a z-score of 0.673.
As for `COc1ccc(OCc2nc3ccc(S(=O)(=O)Nc4ccccc4Cl)cc3[nH]2)cc1`, the figure is -0.822; as for `O=C(Nc1ccc(N2CCOCC2)cc1)C1CCCN(S(=O)(=O)c2ccccc2)C1` (centres undefined), 0.446.
The compound `O=C(NCc1ccccc1)c1sc(=S)n2c1[nH]c(=O)c1ccccc12` showed a z-score of -0.316.
To `CN(C)c1ccc(C2N(c3ccc(Cl)cc3)C(=O)C3CCCN32)cc1` (centres undefined) belongs -0.129.
`O=C(NCC1CCCO1)c1cccc(Br)c1` (centres undefined) came in with a z-score of 0.348.
To `Cc1cc2nc(C)n(CCCNC(=O)Nc3cccc4ccccc34)c2cc1C` belongs -0.0533; to `O=C(NCCc1ccncc1)Nc1ccccc1`, 0.141; to `COCCCNC(=O)C1CCCCN1S(=O)(=O)c1ccc(F)cc1` (centres undefined), 0.633.
As for `CC(Oc1ccc(Cl)cc1Cl)C(=O)NCCN1CCOCC1` (centres undefined), the figure is 0.00607; as for `CCOC(=O)C(C)n1cnc2c1c(=O)[nH]c(=O)n2C` (centres undefined), -0.374.
To `O=C(NNc1c2ccccc2nc2ccccc12)c1ccc(O)cc1` belongs 2.21; to `CCc1cc2c(N[C@@H](C)C(=O)O)ncnc2s1`, 0.00833.
As for `Cc1nn(Cc2ccc(Cl)cc2Cl)c(Cl)c1/C=N/NC(=O)CNc1cccc(C(F)(F)F)c1`, the z-score was -0.087.
To `Cc1ccc(S(=O)(=O)NCc2c(-c3ccccc3)c3cc(Cl)ccc3[nH]c2=O)cc1` belongs -0.178; to `C/C(=N\NC(=O)c1cccc(C)c1)c1cccc(NC(=O)c2ccco2)c1`, -0.159; to `Cc1cc(-c2n[nH]c(=S)n2/N=C/C(Cl)=C/c2ccccc2)n[nH]1`, -0.527.
As for `COc1ccc(-c2csc(NC(=O)C3CCCCN3S(=O)(=O)c3ccccc3)n2)cc1` (centres undefined), the figure is 1.82; as for `CCCCNC(=S)NNC(=O)c1ccco1`, -0.0425.
Take `Cc1nnc(SCC(=O)N2CC(=O)Nc3ccccc32)n1Cc1ccccc1`: the z-score turned out to be -0.151.
As for `N#CCSc1nnc(-c2ccccc2O)n1Cc1ccccc1`, the figure is -0.264.
As for `Cc1cccc(NC(=O)N(Cc2nc3ccccc3c(=O)[nH]2)C2CCCC2)c1`, the figure is 2.35.
As for `CN1C(=O)c2ccccc2N(C)C1c1cccs1` (centres undefined), the figure is -1.51.
`COc1ccc(N=C2SC(C(N)=O)CC(=O)N2CCc2ccc(OC)c(OC)c2)cc1` (centres undefined) had a z-score of -0.154.
`CCCCc1c(O)nc(SCC(=O)N2CCOCC2)[nH]c1=O` registered a z-score of 0.0929.
In turn, `CSc1cc(C)n(-c2ccccc2)c(=S)c1C(C)=O` gave a z-score of -0.0675.
`Cn1c(=O)c2c(nc(NCc3ccc4c(c3)OCO4)n2Cc2ccccc2)n(C)c1=O` came in with a z-score of -1.09.
To `COc1ccccc1C(=O)N/C(=C\c1ccc2c(c1)OCO2)C(=O)NCCc1nc2ccccc2[nH]1` belongs -1.09.
To `COc1cccc(C2C=C(Nc3ccccc3)C(=O)N2c2ccccc2)c1` (centres undefined) belongs -0.22; to `Fc1ccc(NC(=S)Nc2ccccc2OC(F)F)cc1Cl`, 6.05 (active).
Compound `CCOc1ccc(CCNC(=O)C2CCN(C(=O)N(C)C)CC2)cc1OCC` gave a z-score of 0.862.
As for `O=C1NC(c2ccccc2)C(C(=O)c2cccs2)C(O)(C(F)(F)F)N1` (centres undefined), the figure is -0.23.
Take `Cc1c(C(=O)NCC2COc3ccccc3O2)oc2ccc(S(=O)(=O)N(C)C3CCCCC3)cc12` (centres undefined): the z-score is -0.0918.
In the case of `CCCCOc1ccc(S(=O)(=O)NCc2csc(C)n2)cc1`, the z-score stood at -1.17.
As for `COc1ccccc1Nc1nc2nonc2nc1N1CCC(C)CC1`, the figure is -0.00241; as for `O=C(CN1C(=O)COc2ccccc21)NCCCN1CCc2ccccc2C1`, 0.383; as for `O=C(CS(=O)CC(=O)N(c1ccccc1)C(C(=O)NC1CCCCC1)c1ccco1)Nc1ccc(F)cc1` (centres undefined), -0.245.
To `CC(C)C(=O)Nc1ccc(C(=O)N2CCN(C(=O)c3ccco3)CC2)cc1` belongs 0.196; to `O=C(Cn1nnc(-c2ccccc2F)n1)Nc1cccc2ncccc12`, 2.27; to `COc1ccc(C2C3=C(CC(C)(C)CC3=O)Nc3cc4c(cc32)OCO4)cc1` (centres undefined), -0.138.
To `O=C(O/N=C\c1ccc(N2CCCCC2)c([N+](=O)[O-])c1)c1cccc(C(F)(F)F)c1` belongs 0.31.
